What follows are compounds tested on HFF (assay: cell viability relative to DMSO control; higher = less cytotoxic). Conditions: 1 µM; 72 h.
Protocol: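 Single-dose cytotoxicity screen of the MMV Pandemic Response Box at 1 uM on human foreskin fibroblasts (HFF), 72 h at 37 C. Viability measured by MTT (OD 550 nm) and normalised to the DMSO control (% survival).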

Point of comparison: COc1ccc(C[C@@H](C)[C@@H](C)Cc2ccc(OC)c(OC)c2)cc1OC, cell viability 65.2%. Against it:
- Clc1ccc(Cn2c(CN3CCCC3)nc3ccccc32)cc1 — higher, 67.7%
- COc1ccc2nc(-c3ccccc3)cc(O)c2c1 — higher, 75%
- CCOCc1nc2c(N)nc3ccccc3c2n1CC(C)(C)O — higher, 70.5%
- CCC(CC)[C@H](NC(C)=O)[C@@H]1[C@H](O)[C@@H](C(=O)O)C[C@H]1NC(=N)N — higher, 73.5%
- Cc1ncc([N+](=O)[O-])n1CC(C)O (configuration not stated) — higher, 68.8%
- Nc1nc(C(F)(F)F)cc2c1[nH]c(=O)n2Cc1ccccc1 — lower, 65%
- CC1(C)Cc2c(C#N)c(SCCc3ccccc3)nc(N3CCOCC3)c2CO1 — higher, 81.4%
- Nc1nnc(-c2ccc(Cl)cc2)s1 — lower, 62.7%
- CCCCCc1ccc(C(=O)NCCn2cc(CCCCCc3c[nH]c(N)n3)nn2)cc1 — higher, 66.1%
- CC(C)Nc1nc2cc(Cl)c(Cl)cc2n1[C@H]1O[C@@H](CO)[C@H](O)[C@@H]1O — higher, 67.8%
- Clc1ccc(COC(Cn2ccnc2)c2ccc(Cl)cc2Cl)c(Cl)c1 (configuration not stated) — higher, 66.8%
- O=c1nc(N2CCN(CC3CCCCC3)CC2)sc2c([N+](=O)[O-])cc(C(F)(F)F)cc12 — lower, 57.6%
- CCc1nc(N)nc(N)c1C#CC(C)c1cc(OC)cc(-c2ccncc2)c1 (configuration not stated) — higher, 79.3%
- O=C(NCc1ncc(C(F)(F)F)cc1Cl)c1c(Cl)cccc1Cl — higher, 74.8%
- NC(=S)N/N=C/c1ncccc1N — higher, 65.3%
- Cc1cc(CCOc2c(C)cc(-c3nnn(C)n3)cc2C)on1 — higher, 69.2%
- O=c1oc2ccc(Br)cc2cc1CSc1ncc[nH]1 — higher, 74.7%
- O=C(O)c1ccccc1Sc1ncnc2sc3c(c12)CCC3 — higher, 67.7%
- O=C(O)COc1cccc2c1CC[C@](O)(COC(=O)N(c1ccccc1)c1ccccc1)C2 — higher, 68.5%
- Cc1ccc(N2CCC(CCOc3ccc(S(C)(=O)=O)cc3)CC2)nn1 — higher, 68.1%
- NNC(=O)c1ccncc1 — lower, 62.8%
- COc1ccc(CNC(=O)C2CCN([C@H](C)c3cccc4ccccc34)CC2)cc1 — lower, 62.6%
- Cc1ccc(C)c(OCCCCCCN2C[C@H](O)[C@@H](O)[C@H](O)[C@H]2CO)c1 — lower, 64.6%
- CN1c2ccc(Cl)cc2N(c2ccccc2)C(=O)c2cn(Cc3ccc(CN4CCOCC4)cc3)nc21 — higher, 68.2%
- c1cnc(NCc2ccc(CNc3ncccn3)cc2)nc1 — higher, 67.2%
- Fc1ccc2c(/C=C/c3cccnc3)c[nH]c2c1 — lower, 63.2%
- CC1CCc2c(N3CCC(O)CC3)c(F)cc3c(=O)c(C(=O)O)cn1c23 (configuration not stated) — lower, 59.7%
- Cc1nc(N(C)C(=O)Cc2ccc(-c3ccccn3)cc2)sc1S(N)(=O)=O — higher, 66.3%
- CC[C@@H](CO)NCCN[C@@H](CC)CO — higher, 76.1%
- CC(C)Oc1ccc(-c2nc(-c3cccc4c3CC[C@@H]4NCCO)no2)cc1C#N — higher, 65.4%
- Oc1c(C(Nc2ccccn2)c2ccccc2)ccc2cccnc12 (configuration not stated) — higher, 69.9%
- Cc1cccc(CC(=O)N[C@H]2CCOC2=O)c1 — higher, 77.2%
- CN(C)CCCNC(=O)c1ccc(-c2cc(O)c3ncccc3c2)cc1 — higher, 67.8%
- OB1OCc2c1ccc(Cl)c2F — higher, 68.5%
- COc1cc(NCc2ccc3nc(N)nc(N)c3c2C)cc(OC)c1OC — lower, 63.7%
- CCCCOC(=O)Nc1cc2nc(C3CCCCC3)[nH]c2cc1N(CC)CC — higher, 72.1%
